# Results: the supplement of paper PMC8728848
# Many of the other results were omitted from the sample, so the strongest signals are more common in it than they were.
# B1: Epa1-NP-mutant-D229G (Candida glabrata), Q6VBJ0 (protein)
# chain: MILNPALFLNKCVCIYTTLILLLLTNGGYATSSNDISLASKDPTTFPLGCSPDITTPKKGLSMELYSYDFRKKGSYPCWDAAYLDPNYPRTGYKSHRLLAKVDGVTGNINFYYHATKGCTPQLGHLPASYNYPKPLTMTNFTMLLYGYFRPKVTGFHTFTISADDLLFVNFGAGNAFDCCRRDSSADHFGNYQAYAIWGSKTAKDELTVHLDAGVYYPIRLFYNNREYGGALSFTFKTESNENTVSDFSEYFFSLDDTEEGCPGLISYDSSCASVKTSKIIGIDYHTETPNENLVPITKTIYHLGIPCTGTTTTPLCGSGFYDPLANKCVTINTSSTSSVTKTTSHTTSKEVSFHSSISSQKTLIPKSIPSPYGPIKSQSIPTEMETSSEISSSEYAFSDVISTPSHSPYTKKHSSLNSSSYTSTVIHSLTSYSISQGIFSTSLSEQNITSKSSTDKFSTATSMSNNITQSSIIISQFSTNNENYTTTSMHTSSDKISTETLNNSISTTTSILFSNSSTILKNNTTIISSDKDTHYHPVNPTIVCSTNKTEIICASITQPSISNSNNHWSSSVLKFNSTTVRSTLPSSAGSNETSINVPFSSSTESNTSTSSTSTSNSKMVRSTLPSSAGSNETSISVPFSSSTESNTSTSSTSTSNSKMVRSTLPSSAGSNETSINVPFSSSTESNTSTSSTSTSNSKTVRSTPFSSAGIIMTSLSQRNNKSASSYASSNSKCYNTADSCRKVHSTPSYLLTSSYTSEGVDYDCSLVSTKLKINDTNCVNNKHTTKSCLKTSVTTTIPTLEIKTARKSSSNTIGLHSYPTSSPNKSISSAPIIGYISSFKTIKTASPSYQTSDLTTITTITSLNNPGSTAVENTHESNDKSRKTSSNDISSKHSVIKETKDAVESSNKSHQTNTLKCSSIIIASSSHNSYESLGGTTLTLTLSKVYSPQNNDTLPFLEISEVNPSRTVLPESSKMMQYLTSTEERNKTARNTIATNIVSISTFHFEGEGNAIRMGYTQLLLMLIGIIVMNIGT
# Assays:
# Experiment in all cases: glycan array binding signal (z-score within array); higher = stronger binding
# Settings in all cases: glycan notation: IUPAC condensed, linker removed; mutation: D229G
# [1] = target: Gal(b1-4)GlcNAc(b1-3)Gal(b1-4)[Fuc(a1-3)]GlcNAc(b1-3)Gal(b1-4)[Fuc(a1-3)]GlcNAc
# Outline: (§1)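 Columns mapping to the same glycan were averaged after glycan names were converted to IUPAC-condensed notation. The data come from 3228 arrays in the Consortium for Functional Glycomics database, limited to those with an available protein sequence. Binding is reported as a within-array Z-score averaged across arrays of one protein sequence and across linkers.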
# [2] = target: Gal(b1-4)GlcNAc(b1-3)[Gal(b1-4)GlcNAc(b1-6)]Gal(b1-4)GlcNAc
# Outline: as §1
# Gal3S(b1-3)GalNAc = target: Gal3S(b1-3)GalNAc
# Outline: as §1
# [3] = target: Gal3S(b1-4)[Fuc(a1-3)]Glc6S
# Outline: as §1
# Gal3S6S(b1-4)GlcNAc = target: Gal3S6S(b1-4)GlcNAc
# Outline: as §1
# Gal4S6S(b1-4)GlcNAc = target: Gal4S6S(b1-4)GlcNAc
# Outline: as §1
# Gal6S(b1-4)GlcNAc6S = target: Gal6S(b1-4)GlcNAc6S
# Outline: as §1
# GalNAc(a1-3)GalNAc = target: GalNAc(a1-3)GalNAc
# Outline: as §1
# GalNAc(b1-4)Gal(b1-4)Glc = target: GalNAc(b1-4)Gal(b1-4)Glc
# Outline: as §1
# [4] = target: GalNAc(b1-4)GlcNAc(b1-2)Man(a1-3)[GalNAc(b1-4)GlcNAc(b1-2)Man(a1-6)]Man(b1-4)GlcNAc(b1-4)GlcNAc
# Outline: as §1
# GalNAc(b1-6)GalNAc = target: GalNAc(b1-6)GalNAc
# Outline: as §1
# [5] = target: GlcNAc(a1-3)Gal(b1-4)GlcNAc
# Outline: as §1
# [6] = target: GlcNAc(a1-4)Gal(b1-4)GlcNAc(b1-3)Gal(b1-4)GlcNAc
# Outline: as §1
# [7] = target: GlcNAc(a1-4)Gal(b1-4)GlcNAc(b1-3)Gal(b1-4)GlcNAc(b1-3)Gal(b1-4)GlcNAc
# Outline: as §1
# [8] = target: GlcNAc(b1-3)Gal(b1-4)GlcNAc(b1-3)Gal(b1-4)GlcNAc(b1-3)Gal(b1-4)GlcNAc(b1-3)Gal(b1-4)GlcNAc(b1-2)Man(a1-3)[GlcNAc(b1-3)Gal(b1-4)GlcNAc(b1-3)Gal(b1-4)GlcNAc(b1-3)Gal(b1-4)GlcNAc(b1-3)Gal(b1-4)GlcNAc(b1-2)Man(a1-6)]Man(b1-4)GlcNAc(b1-4)[Fuc(a1-6)]GlcNAc
# Outline: as §1
# [9] = target: GlcNAc(b1-3)Gal(b1-4)GlcNAc(b1-3)Gal(b1-4)GlcNAc(b1-3)Gal(b1-4)GlcNAc(b1-3)Gal(b1-4)GlcNAc(b1-2)[GlcNAc(b1-3)Gal(b1-4)GlcNAc(b1-3)Gal(b1-4)GlcNAc(b1-3)Gal(b1-4)GlcNAc(b1-3)Gal(b1-4)GlcNAc(b1-6)]Man(a1-6)[GlcNAc(b1-3)Gal(b1-4)GlcNAc(b1-3)Gal(b1-4)GlcNAc(b1-3)Gal(b1-4)GlcNAc(b1-3)Gal(b1-4)GlcNAc(b1-2)Man(a1-3)]Man(b1-4)GlcNAc(b1-4)[Fuc(a1-6)]GlcNAc
# Outline: as §1
# GlcNAc(b1-3)Man = target: GlcNAc(b1-3)Man
# Outline: as §1
# [10] = target: GlcNAc(b1-4)GlcNAc(b1-4)GlcNAc
# Outline: as §1
# [11] = target: Man(a1-3)[Man(a1-6)]Man(a1-6)[Man(a1-2)Man(a1-3)]Man(b1-4)GlcNAc(b1-4)GlcNAc
# Outline: as §1
# [12] = target: Man(a1-3)[Man(a1-6)]Man(b1-4)GlcNAc(b1-4)[Fuc(a1-6)]GlcNAc
# Outline: as §1
# [13] = target: Neu5Ac(a2-3)Gal(b1-3)GlcNAc6S
# Outline: as §1
# [14] = target: Neu5Ac(a2-3)Gal(b1-3)]Neu5Ac(a2-3)Gal(b1-4)]GlcNAc
# Outline: as §1
# [15] = target: Neu5Ac(a2-3)Gal(b1-4)GlcNAc(b1-6)[Gal(b1-3)]GalNAc
# Outline: as §1
# Neu5Ac(a2-6)Gal = target: Neu5Ac(a2-6)Gal
# Outline: as §1
# [16] = target: Neu5Ac(a2-6)Gal(b1-4)GlcNAc(b1-2)Man
# Outline: as §1
# [17] = target: Neu5Ac(a2-6)Gal(b1-4)GlcNAc(b1-3)Gal(b1-4)GlcNAc(b1-3)[Neu5Ac(a2-6)Gal(b1-4)GlcNAc(b1-3)Gal(b1-4)GlcNAc(b1-6)]GalNAc
# Outline: as §1
# [18] = target: Neu5Ac(a2-6)Gal(b1-4)GlcNAc(b1-3)Gal(b1-4)[Fuc(a1-3)]GlcNAc(b1-3)Gal(b1-4)[Fuc(a1-3)]GlcNAc
# Outline: as §1
# [19] = target: Neu5Ac(a2-6)GalNAc(b1-4)GlcNAc6S
# Outline: as §1
# [20] = target: Neu5Ac(a2-8)Neu5Ac(a2-3)Gal(b1-3)GalNAc(b1-4)[Neu5Ac(a2-3)]Gal(b1-4)Glc
# Outline: as §1
# [21] = target: Neu5Ac(a2-8)Neu5Ac(a2-3)[Gal(b1-3)GalNAc(b1-4)]Gal(b1-4)Glc
# Outline: as §1
# [22] = target: Neu5Ac(a2-8)Neu5Ac(a2-8)Neu5Ac(a2-3)[GalNAc(b1-4)]Gal(b1-4)Glc
# Outline: as §1
# Neu5Gc(a2-6)GalNAc = target: Neu5Gc(a2-6)GalNAc
# Outline: as §1
binder,measurement,setting,value
B1,glycan array binding signal (z-score),[1],-0.579
same,glycan array binding signal (z-score),[2],0.003
same,glycan array binding signal (z-score),Gal3S(b1-3)GalNAc,-0.232
same,glycan array binding signal (z-score),[3],1.6
same,glycan array binding signal (z-score),Gal3S6S(b1-4)GlcNAc,2.68
same,glycan array binding signal (z-score),Gal4S6S(b1-4)GlcNAc,1.06
same,glycan array binding signal (z-score),Gal6S(b1-4)GlcNAc6S,10.9
same,glycan array binding signal (z-score),GalNAc(a1-3)GalNAc,0.722
same,glycan array binding signal (z-score),GalNAc(b1-4)Gal(b1-4)Glc,0.754
same,glycan array binding signal (z-score),[4],1.11
same,glycan array binding signal (z-score),GalNAc(b1-6)GalNAc,0.649
same,glycan array binding signal (z-score),[5],-0.409
same,glycan array binding signal (z-score),[6],0.024
same,glycan array binding signal (z-score),[7],-0.64
same,glycan array binding signal (z-score),[8],0.489
same,glycan array binding signal (z-score),[9],0.337
same,glycan array binding signal (z-score),GlcNAc(b1-3)Man,-0.859
same,glycan array binding signal (z-score),[10],0.36
same,glycan array binding signal (z-score),[11],0.04
same,glycan array binding signal (z-score),[12],-0.736
same,glycan array binding signal (z-score),[13],-0.064
same,glycan array binding signal (z-score),[14],0.197
same,glycan array binding signal (z-score),[15],0.933
same,glycan array binding signal (z-score),Neu5Ac(a2-6)Gal,0.425
same,glycan array binding signal (z-score),[16],0.054
same,glycan array binding signal (z-score),[17],3.67
same,glycan array binding signal (z-score),[18],1.65
same,glycan array binding signal (z-score),[19],0.733
same,glycan array binding signal (z-score),[20],-0.032
same,glycan array binding signal (z-score),[21],0.215
same,glycan array binding signal (z-score),[22],-0.436
same,glycan array binding signal (z-score),Neu5Gc(a2-6)GalNAc,-0.701
